Shown are actives, neighbours in structure and some others; about 2.3% of the full set was active somewhere.
CHRM1 agonist – human M1 muscarinic receptor agonists, primary screen, Fluo-8 calcium fluorescence, CHO-K1 cells, HTS. CHO-K1 hM1, agonist mode; 0% DMSO, 100% acetylcholine EC100. activation, % at 3 µM. hit rate 0.33% among 360,000;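 active means activation above the run's mean compound activation plus 3 SD, cut at about 16% in these data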;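 further: peak over basal fluorescence ratio within a 140 s kinetic read after compound addition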
Target sequence (P11229 whole entry, looked up): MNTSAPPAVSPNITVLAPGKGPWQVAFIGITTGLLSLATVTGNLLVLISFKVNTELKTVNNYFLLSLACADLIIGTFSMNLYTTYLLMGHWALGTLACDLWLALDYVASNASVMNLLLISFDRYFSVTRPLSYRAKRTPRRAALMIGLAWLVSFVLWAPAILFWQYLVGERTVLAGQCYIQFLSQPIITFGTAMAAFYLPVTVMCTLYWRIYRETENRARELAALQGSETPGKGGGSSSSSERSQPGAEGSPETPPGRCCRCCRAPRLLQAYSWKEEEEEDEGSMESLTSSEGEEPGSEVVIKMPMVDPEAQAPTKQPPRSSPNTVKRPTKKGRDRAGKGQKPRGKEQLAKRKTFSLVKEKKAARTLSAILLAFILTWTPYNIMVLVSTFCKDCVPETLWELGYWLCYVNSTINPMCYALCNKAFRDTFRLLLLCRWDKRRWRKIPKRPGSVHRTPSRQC
M1 ag parental – counter-screen for M1 agonists: effect in parental CHO-K1 cells | Fluo-8 calcium fluorescence; scaled to maximal ATP response, vehicle zero | activation, % at 3 µM | hit rate 0.48% among 360,000 | AID 602248, 2012; in the data active means activation above about 15%;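 further: untransfected CHO-K1 host cells lacking M1 receptor as counterscreen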
CHO-K1 Ca antag – counter-screen for M1 antagonists: effect in parental CHO-K1 cells | inhibition, % at 3 µM | hit rate 0.6% among 360,000 | ATP-induced calcium, Fluo-8 fluorescence;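 active means inhibition above a per-plate cutoff, the plate's mean sample inhibition plus 3 SD, cut at about 24% in these data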
CHO-K1 Ca PAM – nonselective calcium activators in parental CHO-K1 cells, primary screen, counter-screen for M1 PAM project, cell-based, Fluo-8 calcium fluorescence, full deck, 1536-well; ATP EC20; 0% at ATP EC20, 100% at ATP max; activation, % at 3 µM; hit rate 0.02% among 360,000;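 active means activation above the run cutoff, the mean activation of all test compounds plus 3 SD, cut at about 40% in these data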;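 further: peak over basal fluorescence ratio in a 140 s read after ATP addition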
M1 antag – human M1 muscarinic receptor antagonists, primary screen, CHO-K1 cells, Fluo-8 calcium fluorescence, 1536-well; Muscarinic acetylcholine receptor M1 (Homo sapiens), P11229; CHO-K1 hM1, ACh EC80 antagonist; inhibition, % at 3 µM; hit rate 1.3% among 360,000; AID 588852, 2011;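 active means percent inhibition above its own plate's cutoff, namely the mean of that plate's compound wells plus 3 SD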;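 further: peak over basal fluorescence ratio during 140 s after agonist addition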
M1 PAM – human M1 muscarinic receptor positive allosteric modulators, primary screen, CHO-K1 cells, Fluo-8 calcium fluorescence, 1536-well; Muscarinic acetylcholine receptor M1 (Homo sapiens), P11229; CHO-K1 hM1, ACh EC20; 0% = ACh EC20, 100% = maximal ACh; activation, % at 3 µM; hit rate 0.088% among 360,000; AID 588819, 2011; in the data active means activation above about 19%, passing the limit was not always enough
Each line names hits and unclear results; the compound was inactive in the other large screens.

CSc1ccc(/C=N/NC(=O)COc2ccc(Br)cc2Cl)cc1	none
COc1ccc(F)cc1-c1cc(NC(C)=O)c2ncc(-c3cc(OC)c(OC)c(OC)c3)n2c1	none
CCNc1nc(NCC)nc(Oc2ccc(C(=O)OC)cc2)n1	none
CCOC(=O)N1CCN(Cc2ccc(OCC(O)CN3CCCCC3)cc2)CC1 (stereo not given)	none
Cc1ccc(NC(=O)c2cc([N+](=O)[O-])ccc2N2CCCC2)cc1	M1 ag parental 16.9
CCn1c(C)nc2cc(C(=O)NNC(=O)CCC3CCCCC3)ccc21	none
C=CC[C@@H](CC(=O)NCCO)C(=O)NC[C@H](OC(=O)[C@@H](CC=C)Cc1ccc(F)cc1)c1ccccc1	M1 antag 53
C[C@@H]1ON(C)[C@H]2C[C@H]3c4[nH]c5ccccc5c4CCN3C(=O)[C@@H]12	none
CN(C)C(C)(C)C#CCCCCC#CC(C)(C)N(C)C	none
CC(C)N(C(=S)NCc1ccccc1)c1ccccc1	none
COC(=O)N1CCCCC1c1cc(C(=O)Nc2ccccc2Cl)no1 (stereo not given)	M1 PAM 28
CC/C(=N\NC(=O)CSCc1ccc(Cl)cc1)c1ccc2c(c1)OCCO2	CHO-K1 Ca antag 27.6
COc1ccc2c(c1OC)C(=O)N1c3ccccc3C(=O)N(c3ccccc3F)C21 (stereo not given)	M1 antag 39
Cc1noc(C)c1NC(=O)N(C)C[C@H]1OCc2cnnn2CCCC(=O)N([C@H](C)CO)C[C@H]1C	M1 PAM 26.6
Cc1onc(-c2ccccc2Cl)c1C(=O)N1CCN(c2ccc(F)cc2)CC1	none
CC1CCN(C(=O)CCS(=O)(=O)c2cc3c(cc2Cl)NC(=O)CO3)CC1	none
S=C(NCCCN1CCN(CCCNC(=S)NC2CCCCC2)CC1)NC1CCCCC1	none
CC1(C(=O)Nc2cccc3cccnc23)CCN1Cc1cccc2c1OCO2 (stereo not given)	none
CCCN1CCN(CCCNC(=O)c2ccc3c(Cl)c4c(nc3c2)CCCC4)CC1	M1 antag 34
CN(C)CCOc1ccc2c(c1)Sc1ccccc1CC2=O	none
CC(Sc1nnc(-c2cccnc2)n1-c1ccccc1)C(=O)NCc1ccc2c(c1)OCO2 (stereo not given)	none
COc1cc(C2=NOC(C(=O)Nc3ccc4c(c3)OCO4)C2)cc(OC)c1OC (stereo not given)	M1 ag parental 18
Cc1ccc(C)n1CCN1CCN(CC(=O)Nc2ccc(S(N)(=O)=O)cc2)CC1	CHO-K1 Ca antag 29
CC(=O)N1CCN(C(=O)c2ccc(Cl)c(S(=O)(=O)N3CCc4ccccc43)c2)CC1	none
Cc1ccc(Cl)cc1N1CCN(C(=O)CCS(=O)(=O)c2ccc3c(c2)NC(=O)CO3)CC1	M1 ag parental 15, M1 antag 37
COc1ccccc1C(=O)NNC(=S)NC(=O)c1sc2ccccc2c1Cl	CHRM1 agonist 22
Cc1ccc(C)c(NC(=O)CN(C)C(=O)c2ccc(COc3ccccc3)cc2)c1	none
Cc1cn([C@H]2C[C@H](O)[C@@H](CNC(=O)[C@H](N)Cc3cn(COCc4ccccc4)cn3)O2)c(=O)[nH]c1=O	none
COc1ccc(C(CNC(=O)CNC(=O)c2ccc(F)cc2)N2CCCC2)cc1 (stereo not given)	none
O=C(NC1CCCC1)C(c1ccccc1F)N(C(=O)Cc1cccs1)c1ccc2c(c1)OCCO2 (stereo not given)	M1 ag parental 24
CCOC(=O)CCNCc1ccc(F)cc1	M1 antag 40
OC(CCN1CCCCC1)(c1ccccc1)c1ccccc1	M1 antag 99
CC1=NN(c2ccccc2)C(=O)/C1=C\C=C1\N(C)c2ccccc2C1(C)C	none
CCOC(=O)C1=C(Cc2ccc(OC)cc2)C(=O)c2ccccc2C1=O	M1 ag parental 15.2, CHO-K1 Ca antag 25.4, M1 antag 36.2
COc1cccc(CN2CCCC(C(=O)c3ccc4c(c3)OCO4)C2)c1O (stereo not given)	M1 antag 41
CC(=O)c1cccc(NC(=O)c2cccc3c(-c4cccc(C(N)=O)c4)coc23)c1	none
C=CCn1c(N2CCCC2)nc2c1c(=O)[nH]c(=O)n2C	none
CCOC(=O)CC1C(=O)NCCN1C(=O)c1ccc(Cl)c(Cl)c1 (stereo not given)	CHO-K1 Ca PAM 74
CCCCNC(=O)C1(C)CCC(=O)N1CCOC (stereo not given)	CHO-K1 Ca antag 33
CC(=O)Oc1ccc(C)cc1-n1nc2ccccc2n1	CHO-K1 Ca antag 23.9
Cn1c(N)c(C(=O)COC(=O)C2CC(=O)N(Cc3ccccc3)C2)c(=O)n(C)c1=O (stereo not given)	none
CCOC(=O)C1CCCN(C(=S)Nc2ccc(C)cc2C)C1 (stereo not given)	CHRM1 agonist 85, M1 antag 83
O=C(NCC1CCCO1)c1cc2c([nH]c3ccccc32)c(-c2cccc(Cl)c2)n1 (stereo not given)	M1 antag 35
COC(=O)c1ccc(NC(=O)Nc2ccc(F)c(Cl)c2)cc1	M1 ag parental 15.4, M1 antag 32.4
Cc1nnc(SCc2cc(=O)[nH]c(N3CCCCC3)n2)s1	none
COc1ccccc1CCc1nnc(CCC(=O)N(C)Cc2cccc3cnccc23)o1	CHO-K1 Ca antag 25
Cc1cc(C(=S)N2CCOCC2)c(C)n1-c1ccc(Cl)cc1	M1 antag 29.1
CCC(C)(C(=O)Nc1ccccc1C)N(C(=O)CNC(C)=O)c1ccccc1C (stereo not given)	none
CC(C)(C)c1ccc(C(=O)NC(=S)NCc2cccnc2)cc1	none
COc1ccc(CN2CCN(Cc3c[nH]c4ccccc34)CC2CCO)c(F)c1 (stereo not given)	none
Cn1cc2cc([N+](=O)[O-])ccc2n1	CHRM1 agonist 23
COc1ccc(NC(=O)Nc2cccc([N+](=O)[O-])c2)cc1Cl	CHO-K1 Ca antag 30
CC(=O)NCCNc1nc(NCc2ccccc2)nc2ccsc12	CHRM1 agonist 32
O=C(COc1ccccc1Cl)Nc1cccc(S(=O)(=O)NC2=NCCCCC2)c1	none

Screens from PubChem BioAssay.
